# Columns and labels:
# Experiment in all cases: DAPPL (digital affinity profiling via proximity ligation, sequencing); 10 mM Tris-HCl pH 7.5, 50 mM NaCl, 1 mM DTT, 4% glycerol, room temperature, 30 min; GST-TFs on glutathione beads, 16-mer random dsDNA library, 0.1% formaldehyde crosslink after washing; high values mean tight binding
# FLI1 = target: T1, FLI1 (Homo sapiens, UniProt Q01543 1-452); conditions: protein: recombinant; tags: N-terminal GST; dsDNA, one strand shown
# T1 sequence: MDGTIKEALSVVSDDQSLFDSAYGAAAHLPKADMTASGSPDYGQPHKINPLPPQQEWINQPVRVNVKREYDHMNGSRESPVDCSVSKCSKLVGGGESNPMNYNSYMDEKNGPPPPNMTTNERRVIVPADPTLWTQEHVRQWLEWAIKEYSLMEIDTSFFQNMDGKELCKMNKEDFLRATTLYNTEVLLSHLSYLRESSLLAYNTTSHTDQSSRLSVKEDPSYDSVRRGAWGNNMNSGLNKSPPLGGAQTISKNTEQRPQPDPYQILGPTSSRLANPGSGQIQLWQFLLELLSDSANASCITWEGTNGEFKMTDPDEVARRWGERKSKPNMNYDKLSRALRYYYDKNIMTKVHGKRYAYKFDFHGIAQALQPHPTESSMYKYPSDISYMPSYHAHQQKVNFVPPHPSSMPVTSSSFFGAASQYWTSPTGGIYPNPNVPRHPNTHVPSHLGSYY
# Procedure, shortened: (§1)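 A tag-only sample was pooled with DNA-barcoded human transcription factors that had been expressed in yeast as GST fusions and captured on glutathione beads. The pools were incubated for 30 min at room temperature with 200 nmole of a random double-stranded 16-mer DNA library in Tris/NaCl/DTT/glycerol buffer, then washed, crosslinked with 0.1% formaldehyde, proximity-ligated (BsaI/T4 ligase, 1 h, 37 °C), PCR-amplified and sequenced on an Illumina NextSeq500. Binding signal is each hexamer's read frequency for a factor divided by its frequency for the tag-only sample.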
# ELK1 = target: T2, ELK1 (Homo sapiens, UniProt P19419 1-428); conditions: protein: recombinant; tags: N-terminal GST; dsDNA, one strand shown
# T2 sequence: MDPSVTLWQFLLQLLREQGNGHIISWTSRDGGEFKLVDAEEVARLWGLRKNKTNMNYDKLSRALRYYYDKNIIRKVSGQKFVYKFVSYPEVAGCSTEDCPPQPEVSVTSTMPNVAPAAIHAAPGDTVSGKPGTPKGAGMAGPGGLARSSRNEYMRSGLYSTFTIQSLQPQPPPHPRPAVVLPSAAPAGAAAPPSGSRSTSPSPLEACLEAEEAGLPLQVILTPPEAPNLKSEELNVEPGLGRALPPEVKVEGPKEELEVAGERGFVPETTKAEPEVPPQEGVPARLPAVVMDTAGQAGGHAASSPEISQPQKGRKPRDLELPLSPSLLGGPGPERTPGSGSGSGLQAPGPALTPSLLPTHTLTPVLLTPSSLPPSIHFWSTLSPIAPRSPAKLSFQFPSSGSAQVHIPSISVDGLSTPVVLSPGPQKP
# Procedure, shortened: as §1
# GABPA = target: T3, GABPA (Homo sapiens, UniProt Q06546 1-454); conditions: protein: recombinant; tags: N-terminal GST; dsDNA, one strand shown
# T3 sequence: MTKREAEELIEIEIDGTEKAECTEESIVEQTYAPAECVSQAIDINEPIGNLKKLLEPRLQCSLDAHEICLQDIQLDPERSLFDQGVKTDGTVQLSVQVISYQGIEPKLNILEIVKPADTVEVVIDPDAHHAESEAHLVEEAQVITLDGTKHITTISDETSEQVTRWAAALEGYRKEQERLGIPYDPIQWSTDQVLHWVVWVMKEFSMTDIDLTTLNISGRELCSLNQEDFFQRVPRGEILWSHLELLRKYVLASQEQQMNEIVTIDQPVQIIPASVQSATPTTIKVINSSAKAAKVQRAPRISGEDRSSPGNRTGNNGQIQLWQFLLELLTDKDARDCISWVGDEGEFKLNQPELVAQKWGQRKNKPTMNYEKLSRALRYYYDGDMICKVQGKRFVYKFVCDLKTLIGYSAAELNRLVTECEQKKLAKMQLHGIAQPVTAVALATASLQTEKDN
# Procedure, shortened: as §1
# ERG = target: T4, ERG (Homo sapiens, UniProt P11308 1-479); conditions: protein: recombinant; tags: N-terminal GST; dsDNA, one strand shown
# T4 sequence: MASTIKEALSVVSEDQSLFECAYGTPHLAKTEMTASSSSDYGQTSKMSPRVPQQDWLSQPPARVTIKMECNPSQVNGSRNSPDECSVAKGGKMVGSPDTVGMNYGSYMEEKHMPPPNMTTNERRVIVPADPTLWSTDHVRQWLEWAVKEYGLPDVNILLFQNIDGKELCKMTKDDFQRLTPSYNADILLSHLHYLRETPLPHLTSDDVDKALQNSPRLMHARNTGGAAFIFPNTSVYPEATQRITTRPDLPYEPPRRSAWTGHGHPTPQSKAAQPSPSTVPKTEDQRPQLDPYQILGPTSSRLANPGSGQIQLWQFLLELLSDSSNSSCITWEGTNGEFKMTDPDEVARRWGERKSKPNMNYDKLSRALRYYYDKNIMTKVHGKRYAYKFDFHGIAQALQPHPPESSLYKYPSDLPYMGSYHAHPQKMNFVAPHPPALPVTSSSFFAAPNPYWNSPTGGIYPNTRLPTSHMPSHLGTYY
# Procedure, shortened: as §1
# ELF1 = ELF1 (Homo sapiens, UniProt P32519 1-619); conditions: protein: recombinant; tags: N-terminal GST; dsDNA, one strand shown
# Procedure, shortened: as §1
# EHF = target: T5, EHF (Homo sapiens, UniProt Q9NZC4 1-300); conditions: protein: recombinant; tags: N-terminal GST; dsDNA, one strand shown
# T5 sequence: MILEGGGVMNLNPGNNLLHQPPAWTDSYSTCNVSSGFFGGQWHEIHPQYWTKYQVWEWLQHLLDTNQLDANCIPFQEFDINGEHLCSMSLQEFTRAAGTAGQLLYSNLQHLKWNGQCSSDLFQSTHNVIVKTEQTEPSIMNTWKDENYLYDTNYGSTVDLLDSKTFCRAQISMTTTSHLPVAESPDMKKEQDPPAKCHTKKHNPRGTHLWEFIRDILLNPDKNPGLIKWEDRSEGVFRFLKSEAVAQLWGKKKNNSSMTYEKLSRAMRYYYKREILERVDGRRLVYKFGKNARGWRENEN
# Procedure, shortened: as §1
# SPI1 = SPI1 (Homo sapiens, UniProt P17947 1-270); conditions: protein: recombinant; tags: N-terminal GST; dsDNA, one strand shown
# Procedure, shortened: as §1
# SPIB = SPIB (Homo sapiens, UniProt Q01892 1-262); conditions: protein: recombinant; tags: N-terminal GST; dsDNA, one strand shown
# Procedure, shortened: as §1
# FEV = target: T6, FEV (Homo sapiens, UniProt Q99581 1-238); conditions: protein: recombinant; tags: N-terminal GST; dsDNA, one strand shown
# T6 sequence: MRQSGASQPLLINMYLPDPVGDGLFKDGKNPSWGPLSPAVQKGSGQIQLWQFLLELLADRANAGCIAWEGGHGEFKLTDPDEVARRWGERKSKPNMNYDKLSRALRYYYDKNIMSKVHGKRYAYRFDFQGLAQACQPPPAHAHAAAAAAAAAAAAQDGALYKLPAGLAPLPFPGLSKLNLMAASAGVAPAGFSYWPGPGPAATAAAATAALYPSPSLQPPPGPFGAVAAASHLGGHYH
# Procedure, shortened: as §1
# ETV5 = ETV5 (Homo sapiens, UniProt P41161 1-510); conditions: protein: recombinant; tags: N-terminal GST; dsDNA, one strand shown
# Procedure, shortened: as §1
# HSF1 = HSF1 (Homo sapiens, UniProt Q00613 1-529); conditions: protein: recombinant; tags: N-terminal GST; chain copies: 3; dsDNA, one strand shown
# Procedure, shortened: as §1
# SPIC = target: T7, SPIC (Homo sapiens, UniProt Q8N5J4 1-248); conditions: protein: recombinant; tags: N-terminal GST; dsDNA, one strand shown
# T7 sequence: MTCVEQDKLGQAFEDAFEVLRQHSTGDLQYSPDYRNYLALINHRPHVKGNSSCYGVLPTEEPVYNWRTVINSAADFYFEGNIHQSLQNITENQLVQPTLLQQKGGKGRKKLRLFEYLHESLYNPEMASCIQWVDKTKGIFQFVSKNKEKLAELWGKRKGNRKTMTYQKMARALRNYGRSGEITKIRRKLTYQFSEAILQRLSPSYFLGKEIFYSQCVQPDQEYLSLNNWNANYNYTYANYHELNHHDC
# Procedure, shortened: as §1
# ELF4 = ELF4 (Homo sapiens, UniProt Q99607 1-663); conditions: protein: recombinant; tags: N-terminal GST; dsDNA, one strand shown
# Procedure, shortened: as §1
# ELK4 = target: T8, ELK4 (Homo sapiens, UniProt P28324-2 1-405); conditions: protein: recombinant; tags: N-terminal GST; dsDNA, one strand shown
# T8 sequence: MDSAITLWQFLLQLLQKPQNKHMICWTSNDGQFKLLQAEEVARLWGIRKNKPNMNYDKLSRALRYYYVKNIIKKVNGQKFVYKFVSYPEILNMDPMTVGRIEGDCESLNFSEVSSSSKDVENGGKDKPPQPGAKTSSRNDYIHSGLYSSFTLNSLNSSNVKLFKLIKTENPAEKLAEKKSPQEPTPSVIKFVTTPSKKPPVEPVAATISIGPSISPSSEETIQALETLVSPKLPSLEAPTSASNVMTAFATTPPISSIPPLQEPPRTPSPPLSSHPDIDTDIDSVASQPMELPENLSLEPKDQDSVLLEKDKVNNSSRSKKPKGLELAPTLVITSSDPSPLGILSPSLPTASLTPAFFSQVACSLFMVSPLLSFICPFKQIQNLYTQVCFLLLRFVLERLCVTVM
# Procedure, shortened: as §1
# ETV2 = target: T9, ETV2 (Homo sapiens, UniProt O00321 1-342); conditions: protein: recombinant; tags: N-terminal GST; dsDNA, one strand shown
# T9 sequence: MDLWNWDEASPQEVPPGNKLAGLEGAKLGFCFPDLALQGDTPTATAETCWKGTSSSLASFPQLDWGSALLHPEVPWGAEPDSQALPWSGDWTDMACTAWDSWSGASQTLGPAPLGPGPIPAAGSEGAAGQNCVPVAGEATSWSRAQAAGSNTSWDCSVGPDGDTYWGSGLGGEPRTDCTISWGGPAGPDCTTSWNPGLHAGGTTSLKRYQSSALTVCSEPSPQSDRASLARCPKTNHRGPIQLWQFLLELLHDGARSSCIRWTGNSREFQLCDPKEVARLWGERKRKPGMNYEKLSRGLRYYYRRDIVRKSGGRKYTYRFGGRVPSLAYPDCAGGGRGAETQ
# Procedure, shortened: as §1
# ELF3 = target: T10, ELF3 (Homo sapiens, UniProt P78545 1-371); conditions: protein: recombinant; tags: N-terminal GST; dsDNA, one strand shown
# T10 sequence: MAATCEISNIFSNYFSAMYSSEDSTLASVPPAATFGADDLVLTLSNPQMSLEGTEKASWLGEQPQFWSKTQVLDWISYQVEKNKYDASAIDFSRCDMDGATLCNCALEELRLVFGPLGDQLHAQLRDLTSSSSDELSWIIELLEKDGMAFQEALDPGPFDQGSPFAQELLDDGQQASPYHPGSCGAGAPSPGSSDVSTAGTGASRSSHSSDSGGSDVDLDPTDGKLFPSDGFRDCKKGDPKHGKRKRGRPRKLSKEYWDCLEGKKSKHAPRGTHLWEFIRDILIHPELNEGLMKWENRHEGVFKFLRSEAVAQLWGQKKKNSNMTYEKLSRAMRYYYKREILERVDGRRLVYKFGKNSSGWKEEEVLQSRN
# Procedure, shortened: as §1
# ETV1 = ETV1 (Homo sapiens, UniProt P50549 1-477); conditions: protein: recombinant; tags: N-terminal GST; dsDNA, one strand shown
# Procedure, shortened: as §1
# Chain of ELF4 (Q99607 whole entry): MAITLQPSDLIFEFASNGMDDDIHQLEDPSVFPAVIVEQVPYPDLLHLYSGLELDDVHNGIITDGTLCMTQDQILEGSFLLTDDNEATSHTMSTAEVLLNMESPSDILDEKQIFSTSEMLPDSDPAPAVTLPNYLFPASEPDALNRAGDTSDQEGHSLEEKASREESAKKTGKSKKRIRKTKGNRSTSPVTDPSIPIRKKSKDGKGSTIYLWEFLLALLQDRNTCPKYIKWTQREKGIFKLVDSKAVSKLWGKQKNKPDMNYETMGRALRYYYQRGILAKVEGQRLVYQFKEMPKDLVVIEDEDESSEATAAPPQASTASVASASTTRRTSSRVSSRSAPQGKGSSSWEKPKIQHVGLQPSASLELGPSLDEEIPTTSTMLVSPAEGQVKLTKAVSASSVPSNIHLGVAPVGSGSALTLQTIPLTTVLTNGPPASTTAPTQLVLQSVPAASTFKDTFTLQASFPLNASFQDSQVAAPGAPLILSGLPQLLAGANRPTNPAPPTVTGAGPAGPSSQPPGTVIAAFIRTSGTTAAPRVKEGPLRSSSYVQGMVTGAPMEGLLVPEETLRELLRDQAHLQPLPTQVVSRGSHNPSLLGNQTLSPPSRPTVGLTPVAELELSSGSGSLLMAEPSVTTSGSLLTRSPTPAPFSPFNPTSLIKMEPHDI
# Chain of ETV1 (P50549 whole entry): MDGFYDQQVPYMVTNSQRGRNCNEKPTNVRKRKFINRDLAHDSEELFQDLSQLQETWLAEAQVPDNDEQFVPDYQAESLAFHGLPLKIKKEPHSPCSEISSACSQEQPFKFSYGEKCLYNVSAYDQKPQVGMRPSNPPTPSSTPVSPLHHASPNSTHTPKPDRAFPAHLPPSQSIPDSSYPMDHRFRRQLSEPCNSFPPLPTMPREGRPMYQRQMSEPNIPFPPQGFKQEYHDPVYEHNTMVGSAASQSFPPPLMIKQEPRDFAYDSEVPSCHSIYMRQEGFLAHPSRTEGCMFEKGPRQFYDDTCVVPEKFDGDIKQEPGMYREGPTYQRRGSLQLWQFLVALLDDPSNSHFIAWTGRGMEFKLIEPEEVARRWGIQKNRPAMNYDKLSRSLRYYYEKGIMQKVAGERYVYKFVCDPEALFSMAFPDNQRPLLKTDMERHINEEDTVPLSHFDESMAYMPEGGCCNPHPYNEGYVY
# Chain of ETV5 (P41161 whole entry): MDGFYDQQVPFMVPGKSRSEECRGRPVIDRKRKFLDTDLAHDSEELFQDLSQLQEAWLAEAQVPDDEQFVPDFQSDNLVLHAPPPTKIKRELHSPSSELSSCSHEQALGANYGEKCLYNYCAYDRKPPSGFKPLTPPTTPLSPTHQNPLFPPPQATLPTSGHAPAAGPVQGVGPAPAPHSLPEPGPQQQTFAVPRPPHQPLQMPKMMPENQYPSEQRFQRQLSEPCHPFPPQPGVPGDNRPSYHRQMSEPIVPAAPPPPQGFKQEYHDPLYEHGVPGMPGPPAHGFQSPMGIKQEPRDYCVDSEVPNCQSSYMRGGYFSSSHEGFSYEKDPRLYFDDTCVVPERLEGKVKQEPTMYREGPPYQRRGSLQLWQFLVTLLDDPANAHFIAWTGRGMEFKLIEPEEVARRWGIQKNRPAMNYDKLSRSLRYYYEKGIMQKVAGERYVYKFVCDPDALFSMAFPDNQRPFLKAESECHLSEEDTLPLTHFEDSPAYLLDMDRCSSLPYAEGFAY
# Chain of ELF1 (P32519 whole entry): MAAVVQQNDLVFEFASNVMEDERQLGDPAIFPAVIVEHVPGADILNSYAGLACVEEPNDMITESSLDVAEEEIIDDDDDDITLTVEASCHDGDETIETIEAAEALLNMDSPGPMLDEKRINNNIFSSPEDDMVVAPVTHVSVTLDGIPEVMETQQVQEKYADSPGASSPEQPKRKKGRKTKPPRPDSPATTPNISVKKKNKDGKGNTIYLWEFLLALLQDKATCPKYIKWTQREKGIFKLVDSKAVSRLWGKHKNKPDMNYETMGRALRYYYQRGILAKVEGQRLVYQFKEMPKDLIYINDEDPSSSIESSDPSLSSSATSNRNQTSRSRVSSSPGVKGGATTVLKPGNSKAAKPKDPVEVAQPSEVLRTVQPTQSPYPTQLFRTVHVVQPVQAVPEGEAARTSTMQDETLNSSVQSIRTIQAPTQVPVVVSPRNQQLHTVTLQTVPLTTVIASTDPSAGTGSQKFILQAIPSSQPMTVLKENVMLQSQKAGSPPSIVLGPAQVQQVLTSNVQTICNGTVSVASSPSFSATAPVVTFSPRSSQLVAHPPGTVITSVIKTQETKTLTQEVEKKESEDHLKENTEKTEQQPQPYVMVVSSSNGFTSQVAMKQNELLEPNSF
# Chain of SPIB (Q01892 whole entry): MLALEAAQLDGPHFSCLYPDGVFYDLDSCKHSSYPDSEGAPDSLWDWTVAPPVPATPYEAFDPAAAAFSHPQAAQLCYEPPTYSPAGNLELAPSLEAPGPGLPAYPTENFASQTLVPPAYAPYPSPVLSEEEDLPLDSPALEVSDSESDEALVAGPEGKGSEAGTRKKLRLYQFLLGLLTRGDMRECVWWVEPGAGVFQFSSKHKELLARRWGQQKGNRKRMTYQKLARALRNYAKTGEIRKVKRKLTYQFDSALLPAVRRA
# Chain of HSF1 (Q00613 whole entry): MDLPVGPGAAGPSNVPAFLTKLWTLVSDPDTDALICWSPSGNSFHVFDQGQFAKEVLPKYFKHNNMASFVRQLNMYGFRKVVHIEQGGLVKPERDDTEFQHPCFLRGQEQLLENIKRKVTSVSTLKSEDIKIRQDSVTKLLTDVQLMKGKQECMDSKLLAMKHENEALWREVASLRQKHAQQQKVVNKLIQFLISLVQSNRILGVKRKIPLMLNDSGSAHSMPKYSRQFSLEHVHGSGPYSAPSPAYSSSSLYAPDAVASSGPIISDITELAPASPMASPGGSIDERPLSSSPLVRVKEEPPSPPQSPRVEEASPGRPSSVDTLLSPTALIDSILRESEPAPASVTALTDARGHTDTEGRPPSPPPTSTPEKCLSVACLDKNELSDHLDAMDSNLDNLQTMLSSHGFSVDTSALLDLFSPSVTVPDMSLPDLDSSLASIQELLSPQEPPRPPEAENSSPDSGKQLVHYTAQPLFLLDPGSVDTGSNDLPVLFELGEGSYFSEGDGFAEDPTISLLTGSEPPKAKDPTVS
sequence,measurement,setting,value
ACTCGC,binding signal,FLI1,"1.19 fold enrichment (6-mer frequency, TF over GST control)"
same,binding signal,ELK1,"1.14 fold enrichment (6-mer frequency, TF over GST control)"
same,binding signal,GABPA,"1.18 fold enrichment (6-mer frequency, TF over GST control)"
same,binding signal,ERG,"1.09 fold enrichment (6-mer frequency, TF over GST control)"
same,binding signal,ELF1,"1.13 fold enrichment (6-mer frequency, TF over GST control)"
same,binding signal,EHF,"1.11 fold enrichment (6-mer frequency, TF over GST control)"
same,binding signal,SPI1,"1.15 fold enrichment (6-mer frequency, TF over GST control)"
same,binding signal,SPIB,"1.12 fold enrichment (6-mer frequency, TF over GST control)"
same,binding signal,FEV,"1.14 fold enrichment (6-mer frequency, TF over GST control)"
same,binding signal,ETV5,"1.15 fold enrichment (6-mer frequency, TF over GST control)"
same,binding signal,HSF1,"1.1 fold enrichment (6-mer frequency, TF over GST control)"
same,binding signal,SPIC,"1.2 fold enrichment (6-mer frequency, TF over GST control)"
same,binding signal,ELF4,"1.1 fold enrichment (6-mer frequency, TF over GST control)"
same,binding signal,ELK4,"1.14 fold enrichment (6-mer frequency, TF over GST control)"
same,binding signal,ETV2,"1.12 fold enrichment (6-mer frequency, TF over GST control)"
same,binding signal,ELF3,"1.21 fold enrichment (6-mer frequency, TF over GST control)"
same,binding signal,ETV1,"1.15 fold enrichment (6-mer frequency, TF over GST control)"
